{"source": "PubChem BioAssay AID488969", "about": "(Vanderbilt High Throughput Screening Facility, 2010)", "note": "Over roughly 110,000 compounds, “z-score” has its median near -0.1; the highest 2% begin near 2. The list comes from a sample in which the highest values are over-represented; it also holds similar structures and randomly drawn compounds. Calls of active or inactive are those of the source.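 Rule for the calls: active = z-score in the third read window above 3 or below -3; inactive = the rest.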"}
{"biological_target": "Metabotropic glutamate receptor 8 (Rattus norvegicus) (UniProt P70579)", "sequence (P70579 whole entry, looked up)": "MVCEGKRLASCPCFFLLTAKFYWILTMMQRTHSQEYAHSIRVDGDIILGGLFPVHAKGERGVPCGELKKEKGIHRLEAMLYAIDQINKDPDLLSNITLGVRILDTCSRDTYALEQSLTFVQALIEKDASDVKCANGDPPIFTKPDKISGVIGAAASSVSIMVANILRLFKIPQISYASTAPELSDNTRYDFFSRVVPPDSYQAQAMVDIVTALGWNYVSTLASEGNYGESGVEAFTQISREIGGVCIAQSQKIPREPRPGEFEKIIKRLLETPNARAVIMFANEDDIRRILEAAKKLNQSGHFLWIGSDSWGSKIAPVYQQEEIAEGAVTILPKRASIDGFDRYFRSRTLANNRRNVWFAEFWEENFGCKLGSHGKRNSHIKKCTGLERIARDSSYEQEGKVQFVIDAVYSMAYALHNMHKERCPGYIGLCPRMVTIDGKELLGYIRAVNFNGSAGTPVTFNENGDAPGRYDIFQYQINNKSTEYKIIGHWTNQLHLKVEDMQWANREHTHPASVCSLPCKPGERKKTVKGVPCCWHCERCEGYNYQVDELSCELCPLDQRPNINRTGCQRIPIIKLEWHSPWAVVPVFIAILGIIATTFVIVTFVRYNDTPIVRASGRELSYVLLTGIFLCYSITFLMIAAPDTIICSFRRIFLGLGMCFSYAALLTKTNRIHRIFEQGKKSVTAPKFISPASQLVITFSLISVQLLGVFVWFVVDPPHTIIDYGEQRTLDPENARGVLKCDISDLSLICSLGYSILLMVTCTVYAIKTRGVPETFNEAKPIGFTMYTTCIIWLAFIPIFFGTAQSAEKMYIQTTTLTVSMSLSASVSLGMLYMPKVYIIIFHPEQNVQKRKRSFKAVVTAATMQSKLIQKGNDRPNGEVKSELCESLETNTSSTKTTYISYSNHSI", "assay": "mGluR8 Gi/Go-coupled signaling modulation – cell-based, rat, thallium flux, HTS, primary screen (AID 488969)", "conditions": "HEK293 rat mGluR8, GIRK (G protein-gated inwardly rectifying potassium channel) thallium flux, FluoZin2; at 10 µM; stronger effect = higher value; submaximal glutamate (EC20) added with thallium"}
{"molecule": "COc1cc(CNc2ccc(CNc3ncn[nH]3)cc2)ccc1OCc1ccccc1", "z-score": -0.026}
{"molecule": "O=C(O)CN=C(NS(=O)(=O)c1ccccc1)c1ccccc1", "z-score": "4.61 (active)"}
{"molecule": "Cn1c(=O)[nH]c(=O)c2c1nc(NCCCO)n2CCCc1ccccc1", "z-score": 0.0396}
{"molecule": "CCCCNC(=S)NC(=O)c1ccc([N+](=O)[O-])cc1", "z-score": "7.01 (active)"}
{"molecule": "CCOCC(=O)Nc1c(C(=O)OCC)oc2ccccc12", "z-score": -0.215}
{"molecule": "Cc1ccc(C(=O)CC(=O)COc2ccc(Cl)cc2C)cc1", "z-score": "5.45 (active)"}
{"molecule": "Cn1c(=O)cc(SCC(=O)NCCC2=CCCCC2)c2ccc(Cl)cc21", "z-score": -0.0516}
{"molecule": "C/C(=N\\Nc1ccc(C(=O)O)cc1)c1nc2ccccc2n1C", "z-score": -0.702}
{"molecule": "COc1nccnc1NS(=O)(=O)c1ccc(N=Cc2c(C)[nH]n(-c3ccccc3)c2=O)cc1", "z-score": -0.188}
{"molecule": "CN(CC(=O)NCCN1CCN(c2ccccc2)CC1)S(=O)(=O)c1ccc2c(c1)CCC(=O)N2", "z-score": 0.291}
{"molecule": "Cc1ccc(NC(=S)N=Nc2c(O)n(C)c3ccc(S(=O)(=O)N4CCOCC4)cc23)cc1", "z-score": "3.93 (active)"}
{"molecule": "Cc1ccc(S(=O)(=O)N(C)/C(=N/S(=O)(=O)c2ccccc2)c2ccccc2)cc1", "z-score": -0.162}
{"molecule": "CC(O)CN(C)CC/C=C1/c2ccccc2CSc2ccccc21", "note": "(stereo unspecified)", "z-score": 0.694}
{"molecule": "Fc1cccc2sc(Nc3nc4cc5c(cc4s3)OCO5)nc12", "z-score": "5.54 (active)"}
{"molecule": "CC(C)(C)OC(=O)COc1cc(OCC(=O)OC(C)(C)C)c2c(=O)cc(-c3ccccc3)oc2c1", "z-score": -0.331}
{"molecule": "Cc1cccc(Cn2c(C(C)O)nc3ccccc32)c1", "note": "(stereo unspecified)", "z-score": -0.101}
{"molecule": "CCC1(C)C(Nc2c(C)cccc2C)=NC(=S)N1c1ccc(NC(C)=O)cc1", "note": "(stereo unspecified)", "z-score": -0.38}
{"molecule": "Fc1ccccc1-c1nnc2c3ccccc3nc(N3CCOCC3)n12", "z-score": -0.0489}
{"molecule": "COc1ccc(OCC(=O)O/N=C(\\N)Cc2ccc(Cl)cc2Cl)cc1", "z-score": 0.353}
{"molecule": "COC(=O)/C(=C/Nc1cccc2ccccc12)[N+](=O)[O-]", "z-score": -0.204}
{"molecule": "Cc1ccccc1OCC(O)Cn1c(=N)n(CCN2CCOCC2)c2ccccc21", "note": "(stereo unspecified)", "z-score": 1.12}
{"molecule": "O=C(NC(=S)Nc1ccc(CN2CCOCC2)cc1)c1ccc([N+](=O)[O-])cc1", "z-score": 0.649}
{"molecule": "Cc1ccccc1-n1c(-c2csc3ccccc23)n[nH]c1=S", "z-score": 0.627}
{"molecule": "CCOC(=O)N1CCN(Cc2nc3c(c(=O)n(C)c(=O)n3C)n2Cc2ccccc2C)CC1", "z-score": -0.27}
{"molecule": "O=C1NN(c2ccccc2)C(=O)/C1=C/c1coc2ccccc2c1=O", "z-score": -0.738}
{"molecule": "Cc1cccc(S(=O)(=O)Nc2cccc3c2C(=O)c2ccccc2-3)c1", "z-score": "8.14 (active)"}
{"molecule": "O=C(CSc1nnc(-c2ccccc2)n1Cc1ccco1)Nc1ccc(S(=O)(=O)N2CCCC2)cc1", "z-score": -1.61}
{"molecule": "O=C(N/N=C/c1cccs1)c1cccs1", "z-score": 0.0886}
{"molecule": "COC(=O)[C@H](CCSC)NC(=O)N1CCC(C)CC1", "z-score": 0.07}
{"molecule": "CCOc1ccc(OCCOCCNCCOC)cc1", "z-score": 0.0989}
{"molecule": "COc1ccc2nc(/N=C/c3c(C)[nH]n(-c4ccc(C)cc4C)c3=O)sc2c1", "z-score": "15.7 (active)"}
{"molecule": "Cc1ccc(CSc2ncnc3c2cnn3-c2ccc(C)cc2)cc1", "z-score": 1.75}
{"molecule": "O=C(NN=C1c2ccccc2-c2ccccc21)c1ccccn1", "z-score": 0.564}
{"molecule": "CN1/C(=C/C(=O)c2ccc(Cl)cc2)Sc2cc3c(cc21)OCO3", "z-score": -1.93}
{"molecule": "CCOC(=O)N1CCN(C(=O)c2ccc(CNS(=O)(=O)c3ccc(C)cc3)cc2)CC1", "z-score": -0.952}
{"molecule": "CC1(C)NC(=O)N(CC(O)CN2CCCCC2)C1=O", "note": "(stereo unspecified)", "z-score": 0.323}
{"molecule": "O=C(Cc1ccccc1)Nc1nc2ccccc2s1", "z-score": 0.548}
{"molecule": "FC(F)(F)c1cccc(NC(=S)NNC(=S)NCc2ccccc2)c1", "z-score": -0.388}
{"molecule": "c1nnnn1C12CC3CC(CC(C3)C1)C2", "z-score": 0.487}
{"molecule": "C/C(=N\\NC(=O)c1ccccc1)c1ccc(-n2ccnc2)cc1", "z-score": 2.25}
{"molecule": "CSCCNC(=O)c1ccc(C(C)(C)C)cc1", "z-score": -0.121}
{"molecule": "CC(=O)Nc1ccc(N(C(=O)Cc2c[nH]c3ccccc23)C(C(=O)NC2CCCCC2)c2ccco2)cc1", "note": "(stereo unspecified)", "z-score": 1.17}
{"molecule": "COc1cc(OC)c(NC(=O)CCNC(=O)Cn2ccc3ccccc3c2=O)cc1Cl", "z-score": -0.293}
{"molecule": "COc1ccc(OC)c(N(CC(=O)Nc2ccc3c(c2)OCO3)S(=O)(=O)c2ccccc2)c1", "z-score": -0.348}
{"molecule": "O=C(CNC(=S)NC(=O)c1ccccc1)c1ccccc1", "z-score": 0.079}
{"molecule": "Cc1ccc(Cn2c(SCC(C)C)nc3c2c(=O)[nH]c(=O)n3C)cc1", "z-score": -0.876}
{"molecule": "Cc1cc(C)n(-c2nc(NCC3CCCO3)c3c4c(sc3n2)COC(C)(C)C4)n1", "note": "(stereo unspecified)", "z-score": -2}
{"molecule": "CCCCOC(=O)c1ccc(NC(=O)c2nn(C)cc2Br)cc1", "z-score": -0.112}
{"molecule": "O=C(c1nc2ccccc2s1)N1CCSCC1", "z-score": 0.0723}
{"molecule": "COc1ccccc1Nc1ccc(Nc2ccccc2OC)nn1", "z-score": 2.82}
{"molecule": "CC(=O)Nc1nc2ccc(C(=O)NC3CCCCC3)cc2s1", "z-score": -0.32}
{"molecule": "COc1ccc(/C=C(\\C#N)C(=O)Nc2cccnc2)cc1", "z-score": -0.0907}
{"molecule": "C=CCn1c(Cc2cccs2)nnc1SCC(=O)c1ccc2ccccc2c1", "z-score": -0.708}
{"molecule": "CC(=O)Nc1ccccc1Nc1cc(C#N)c(C#N)cc1[N+](=O)[O-]", "z-score": -0.00232}
{"molecule": "Cc1cc(Cl)ccc1NC(=S)NCc1ccc(Cl)cc1", "z-score": 0.0662}
{"molecule": "Cc1cc(C)c2c(c1)-c1c(ssc1=S)C(C)(C)N2C(=O)CN1C(=O)c2ccccc2C1=O", "z-score": 0.383}
{"molecule": "O=C(Cn1c(SCc2ccccc2)nc2ccccc21)N1CCOCC1", "z-score": -0.096}
{"molecule": "CCn1cc(CNC(=O)CCc2ccc(OC)cc2)cn1", "z-score": 0.0492}
{"molecule": "Cc1ccccc1OCC(=O)NNC(=S)NC(=O)c1ccco1", "z-score": "8.07 (active)"}
{"molecule": "COc1cccc(/C(O)=C2/C(=O)C(=O)N(Cc3ccco3)C2c2ccncc2)c1", "note": "(stereo unspecified)", "z-score": -0.192}
{"molecule": "O=c1[nH]c(CN2CCN(Cc3ccccc3)CC2)nc2sc3c(c12)CCC3", "z-score": -0.568}
{"molecule": "Cc1ccc(NC2=C(CC(=O)O)C(c3ccccc3)N(c3ccc(C)cc3)C2=O)cc1", "note": "(stereo unspecified)", "z-score": -0.426}
{"molecule": "CC(=O)N1CCCc2ccccc21", "z-score": 0.0326}
{"molecule": "Cn1c(SCC(=O)Nc2ccccc2)nnc1-c1ccc(NC(=O)CCc2ccccc2)cc1", "z-score": -0.164}
{"molecule": "CC1(Br)C2CCCC1C2S(=O)(=O)c1ccccc1", "note": "(stereo unspecified)", "z-score": -0.376}
{"molecule": "Cc1cc(NC(=O)CSc2nc(CC(C)(C)C)nc3c2c(=O)n(C)c(=O)n3C)no1", "z-score": -0.0135}
{"molecule": "Cc1nnc(N/N=C/c2cc([N+](=O)[O-])c(N3CCC(C)CC3)cc2N2CCC(C)CC2)n1N", "z-score": 2.68}
{"molecule": "Nc1nc2n(n1)C(c1ccco1)CC(c1ccc(Cl)c(Cl)c1)N2", "note": "(stereo unspecified)", "z-score": 2.38}
{"molecule": "Cc1ccc(S(=O)(=O)N2CCN(C(=O)N(c3ccccc3)c3ccccc3)CC2)cc1", "z-score": -0.559}
{"molecule": "Cc1nnc(NC(=O)CCSc2ccccc2)s1", "z-score": 2.67}
{"molecule": "COc1cccc(NC(=O)N(CCCN2CCOCC2)C(C)c2cc3ccccc3o2)c1", "note": "(stereo unspecified)", "z-score": -2.21}
